Measurements from PubChem BioAssay (Tox21).
Records with an inconclusive call do not appear. Entries that show only a call come without a potency. Calls of active or inactive are those of the source. Unless noted, calls come from the whole dose curve; as a rule, active = well fitted cell-killing curve with a large enough effect in the repeat runs; inconclusive = weak or mixed curves, or effect the other way; inactive = no such curve, though single readings can be large or run the other way.
Potency is the fitted concentration of half-maximal effect.

Biological target: Bile acid receptor (Homo sapiens) (UniProt Q96RI1)
Sequence (Q96RI1 whole entry, looked up): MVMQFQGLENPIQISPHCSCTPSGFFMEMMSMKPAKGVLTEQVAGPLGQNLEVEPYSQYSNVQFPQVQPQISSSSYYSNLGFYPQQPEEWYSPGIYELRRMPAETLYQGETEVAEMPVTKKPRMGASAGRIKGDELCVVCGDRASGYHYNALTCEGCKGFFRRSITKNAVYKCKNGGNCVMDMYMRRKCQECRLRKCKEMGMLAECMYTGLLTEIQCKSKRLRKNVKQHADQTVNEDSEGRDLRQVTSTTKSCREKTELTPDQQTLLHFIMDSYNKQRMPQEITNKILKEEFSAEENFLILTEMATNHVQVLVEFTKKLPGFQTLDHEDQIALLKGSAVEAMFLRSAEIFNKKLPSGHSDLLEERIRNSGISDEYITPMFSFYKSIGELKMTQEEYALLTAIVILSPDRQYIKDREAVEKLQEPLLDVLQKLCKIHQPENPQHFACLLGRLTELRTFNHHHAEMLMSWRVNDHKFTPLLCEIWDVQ
Test: qHTS assay to identify small molecule antagonists of the farnesoid-X-receptor (FXR) signaling pathway (AID 743217; active = well fitted inhibition curve with a large enough effect in the signal ratio in the repeat runs, not every such curve was filed as active; the % refers to the signal ratio)
Conditions: HEK293T FXR-UAS-bla, beta-lactamase ratio, CDCA-stimulated, 16 h; series mostly up to 62.6 µM
Method in brief: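 Screen of the Tox21 10K library in quantitative HTS format using FXR-UAS-bla HEK 293T reporter cells. Agonist chenodeoxycholic acid, 50 uM final, added with compounds; 16 h incubation at 37 °C; beta-lactamase FRET fluorescence measured.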
For `N#CC1(c2ccc(F)cc2)CCC(=O)CC1`, the Potency was “inactive”.
In the case of `COc1cccc(N)c1`, the Potency was “inactive”.
For `CC1=C(C(=O)OC(C)C)C(c2cccc([N+](=O)[O-])c2)C(C(=O)OC2CN(C(c3ccccc3)c3ccccc3)C2)=C(N)N1` (stereo not drawn), the Potency was 29.8 µM (active).

Tested on: not listed separately
Test: qHTS assay to identify small molecule agonists of the farnesoid-X-receptor (FXR) signaling pathway - cell viability counter screen (AID 743218); note: nearly all actives have a fitted effect of over 45% in size
Conditions: FXR-bla HEK293T viability, CellTiter-Glo luminescence, 16 h; series mostly up to 62.6 µM
Method in brief: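 Viability of FXR-bla HEK 293T cells is measured by ATP-based CellTiter-Glo luminescence following 16 h compound treatment at 37 C and a prior 2 h room-temperature beta-lactamase substrate step.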
With `CCCCCCCCOC(=O)c1ccc(O)cc1` the Potency was “inactive”.
With `N#CC1(c2ccc(F)cc2)CCC(=O)CC1` the Potency was “inactive”.
With `O=c1cc(-c2ccc(O)cc2)oc2cc(O)cc(O)c12` the Potency was “inactive”.
For `Cc1oc(-c2ccccc2)nc1CCC(=O)c1ccc(CC2SC(=O)NC2=O)cc1` (stereo not drawn), the Potency was “inactive”.
In the case of `CC[C@@]1(O)C(=O)OCc2c1cc1n(c2=O)Cc2c-1nc1ccccc1c2/C=N/OC(C)(C)C`, the Potency was 13.3 µM (active).
With `NC(=O)C1(N2CCCCC2)CCN(CCCN2c3ccccc3CCc3ccc(Cl)cc32)CC1` the Potency was 11.9 µM (active).
With `CC1=C(C(=O)OC(C)C)C(c2cccc([N+](=O)[O-])c2)C(C(=O)OC2CN(C(c3ccccc3)c3ccccc3)C2)=C(N)N1` (stereo not drawn) the Potency was 13.3 µM (active).
With `COC(=O)C1=C(C)NC(C)=C(C(=O)OCCc2ccc(N3CCN(C(c4ccccc4)c4ccccc4)CC3)cc2)C1c1cccc([N+](=O)[O-])c1` (stereo not drawn) the Potency was “inactive”.
For `OCCN(CCO)c1nc(N2CCCCC2)c2nc(N(CCO)CCO)nc(N3CCCCC3)c2n1`, the Potency was “inactive”.
With `CCCCCCCC(=O)[O-].CCCCCCCC(=O)[O-].[Zn+2]` the Potency was “inactive”.
In the case of `CN(C)[C@@H]1C(=O)C(C(N)=O)=C(O)[C@@]2(O)C(=O)C3=C(O)c4c(O)cccc4C[C@H]3C[C@@H]12`, the Potency was “inactive”.
With `O=[N+]([O-])c1cc([N+](=O)[O-])c2ccc(S(=O)(=O)O)cc2c1O` the Potency was “inactive”.
In the case of `Cc1[nH]nc2c1N=C(c1ccccc1Cl)c1cc([N+](=O)[O-])ccc1N2`, the Potency was 24.5 µM (active).
In the case of `C/C(=C(/OCCOc1ccc(Cl)cc1)c1ccc(Cl)cc1Cl)n1ccnc1`, the Potency was “inactive”.
For `CN1CCC(Nc2ncc3ncnc(Nc4ccc(F)c(Cl)c4)c3n2)CC1`, the Potency was 11.9 µM (active).
With `Cc1cccc2c1cc1ccc3cccc4ccc2c1c34` the Potency was “inactive”.
For `OCCN1CCN(CC/C=C2/c3ccccc3Sc3ccc(C(F)(F)F)cc32)CC1`, the Potency was 26.6 µM (active).
For `O=C(N/N=C/c1ccccc1O)c1ccncc1`, the Potency was “inactive”.
With `CCc1cc(SCc2sc(-c3ccc(C(F)(F)F)cc3)nc2CN2CCN(c3ccc(OC)cc3)CC2)ccc1OCC(=O)O` the Potency was 7.76 µM (active).
For `CCC(CN)=C(c1ccccc1)c1ccccc1`, the Potency was 23.7 µM (active).
In the case of `Nc1cc(C(F)(F)F)ccc1S`, the Potency was “inactive”.
With `Nc1nc2ccccc2n1Cc1ccc(F)cc1` the Potency was “inactive”.
With `CCCCCCCCNC(C)C(O)c1ccc(SC(C)C)cc1` (stereo not drawn) the Potency was 18.8 µM (active).
In the case of `Cc1cc(=O)oc2cc(N(C)C)ccc12`, the Potency was “inactive”.
In the case of `O=C(Oc1ccccc1)c1ccccc1C(=O)Oc1ccccc1`, the Potency was “inactive”.
